Only some compounds are listed: those with a hit (about 1.6% of all), similar ones and a draw of the others.
Pemphigus Ab inh = blocks pemphigus antibody binding to human desmoglein-3 | P32926 | DSG3-coupled beads, scFv-anti-DSG3-GFP binding, flow cytometry; hits give low values | binding (percent of control), % at 10 µM | 0.48% of 310,000 active;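 active = binding more than 3 SD below its plate's average and above zero; inconclusive = below that plate limit but binding exactly zero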;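 also: hits lower antibody fragment binding to DSG3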
VLA-4 inh = inhibition in a human VLA-4 binding assay. P13612. VLA-4 expressing cells, ligand binding flow cytometry. inhibition, % (about 7 µM as worked out from the volumes in the protocol). 0.2% of 330,000 active; in the data active = inhibition above about 50%
JMJD2C inh = human JMJD2C demethylase inhibition; GST-JMJD2C(1-420) H3K9me3 demethylation, DELFIA europium; Q9H3R0; 0.069% of 330,000 active; AID 2099; inhibition, % at 2.35 µM;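 active = more than half of a compound's replicate wells show inhibition beyond 50%, single wells judged on their own value; inconclusive = some, but no more than half, of replicates pass 50% inhibition; inactive = no replicate passes 50% inhibition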;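 also: signal counts dimethyl H3K9 product captured on neutravidin plate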
Target sequence (Q9H3R0 1-420 limits assumed): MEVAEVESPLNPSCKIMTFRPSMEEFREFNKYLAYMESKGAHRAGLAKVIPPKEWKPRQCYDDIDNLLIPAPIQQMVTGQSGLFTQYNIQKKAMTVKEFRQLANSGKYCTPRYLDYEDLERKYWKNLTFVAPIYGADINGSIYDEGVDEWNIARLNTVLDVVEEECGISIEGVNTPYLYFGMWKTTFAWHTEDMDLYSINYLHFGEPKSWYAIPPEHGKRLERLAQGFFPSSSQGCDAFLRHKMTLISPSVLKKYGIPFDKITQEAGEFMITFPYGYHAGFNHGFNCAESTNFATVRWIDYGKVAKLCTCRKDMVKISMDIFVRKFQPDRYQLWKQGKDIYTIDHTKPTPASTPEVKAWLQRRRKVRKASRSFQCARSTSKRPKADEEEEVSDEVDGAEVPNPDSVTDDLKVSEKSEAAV
PREPL inh = human PREPL enzyme inhibition | Q4J6C6 | recombinant PREPL, fluorescence polarization activity-based probe | inhibition, % at 5.96 µM | 0.68% of 320,000 active; in the data active = inhibition above about 43%
GRK2 inh = inhibitors of human GRK2 displacing RNA aptamer. P25098. bead flow cytometry, FAM-aptamer displacement from GRK2. inhibition of aptamer binding, % at 10 µM. 0.59% of 330,000 active;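 active = inhibition of aptamer binding above 40%, roughly 3 SD of noise, on plates passing a quality check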;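 also: median bead fluorescence of bound FAM aptamer so fluorescent compounds give negative values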
GRK2 inh confirm = human GRK2 inhibition confirmation, cherry pick 1. shares compounds with GRK2 inh. bead-bound GRK2, FAM-aptamer displacement, flow cytometry. aptamer displacement, % at 10 µM. 4% of 2,000 active;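 active = aptamer displacement above 40%, near three times the noise of non-fluorescent compounds, on plates passing quality checks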;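 also: negative values mostly reflect intrinsic compound fluorescence rather than true enhancement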
FAM quench CP1 = counter-screen for GRK2 aptamer inhibitors: fluorescent aptamer quenchers; shares compounds with GRK2 inh; Carboxyfluorescein RNA aptamer on beads, flow cytometry quenching; hits give low values; fluorescence response (% of DMSO), % at 10 µM; 2,000 tested, under 10 active; AID 504580;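 active = compounds that quench the bead-bound fluorescent RNA probe, cutting fluorescence to under half of the solvent control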;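 also: counterscreen run without GRK2 so only probe quenching by compound is measured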
GRK2 confirm 2 = confirmation of human GRK2 inhibitors binding RNA aptamer site | shares compounds with GRK2 inh | bead-bound GRK2, FAM-aptamer displacement, flow cytometry | inhibition of aptamer binding, % at 10 µM | 360 tested, under 10 active | AID 504782;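 active = inhibition of aptamer binding above 40%, about triple the noise seen with nonglowing compounds, on plates passing quality control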;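 also: negative values mostly come from compounds that fluoresce themselves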
FAM quench SP = quenches fluorescent RNA aptamer, GRK2 hit artifact | shares compounds with GRK2 inh | carboxyfluorescein RNA aptamer beads, flow cytometry quenching; hits give low values | fluorescence response vs DMSO, % at 10 µM | 360 tested, under 10 active;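 active = response vs DMSO under 50%, meaning signal dropped by over half, treated as fluorescence quencher; inconclusive = no clear call, values can overlap the other calls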;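 also: labelled aptamer on streptavidin beads without GRK2 as a quench counter-screen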
Of the large screens only hits and unclear results are named; the others gave an inactive call (follow-up assays come after a bar, where shown).

CCOc1ccc(C2=NNC(c3cccnc3)=Nc3ccc(OC)cc32)cc1	GRK2 inh 100 | GRK2 inh confirm inactive | FAM quench CP1 inactive
COc1cccc(-c2cc(C(=O)Nc3ccc(OC)c(OC)c3)no2)c1	GRK2 inh 98 | GRK2 inh confirm inactive | FAM quench CP1 inactive
CC(=O)C[C@H]1c2cc(C(F)(F)F)ccc2S(=O)(=O)N1C1CCCC1	GRK2 inh 46.0 | GRK2 inh confirm inactive | FAM quench CP1 inactive
COc1ccc(-c2cc(C3CC3)nc(SCC(=O)c3cccs3)c2C#N)cc1	none
O=C(NCc1ccccc1)c1cccc(NC(=O)C2CCCC2)c1	none (no result: VLA-4 inh, JMJD2C inh, PREPL inh, GRK2 inh) | GRK2 inh confirm inactive | FAM quench CP1 inactive
COc1ccccc1N1CCN(Cc2nc3ccccc3c(=O)n2CC(C)=O)CC1	none | GRK2 confirm 2 inactive | FAM quench SP inconclusive
C[C@H](CO)N1C[C@H](C)[C@@H](CN(C)S(=O)(=O)c2ccc(F)cc2)Oc2c(NC(=O)CCC(F)(F)F)cccc2C1=O	none (no result: Pemphigus Ab inh)
O=C(Nc1ccc2c(c1)OCCO2)c1ccc(Br)s1	none | GRK2 inh confirm inactive | FAM quench CP1 inactive
Cn1c(=O)oc2cc(S(=O)(=O)NCc3ccccn3)ccc21	GRK2 inh 52 | GRK2 inh confirm inactive | FAM quench CP1 inactive
C=CCC[C@H](Cc1ccc(F)cc1)C(=O)OC[C@@H](Cc1c[nH]c2ccccc12)NC(=O)[C@@H](CC=C)CC(=O)NCCO	none
CC1CC(C)CN(S(=O)(=O)N2CCC(C(=O)NCCc3ccccc3)CC2)C1 (stereo not drawn)	none
CC[C@@H]1C=C(C(=O)O)[C@H](c2ccc(Br)cc2)N1S(=O)(=O)c1ccc(C)cc1	none (no result: JMJD2C inh)
Cc1nc2ccccc2c(=O)n1NC(=O)c1cccc([N+](=O)[O-])c1	GRK2 inh 98 | GRK2 inh confirm inactive | FAM quench CP1 inactive
COc1ccc(-n2c(N)c(C(=O)NCc3ccco3)c3nc4ccccc4nc32)cc1	none
COc1cc(CN2CCN(CC#Cc3ccccc3)CC2CCO)cc(OC)c1 (stereo not drawn)	none (no result: PREPL inh)
CC(C)(CNC(=O)c1cc(-c2ccc(Cl)s2)nc2ccccc12)N1CCOCC1	GRK2 inh 52 | GRK2 inh confirm inactive | FAM quench CP1 inactive
N#C/C(=C\Nc1ccc(Cl)cc1)S(=O)(=O)c1ccccn1	none
COC(=O)CN1C(=O)C2(OCCCO2)c2cc(Br)ccc21	GRK2 inh 99 | GRK2 inh confirm inactive | FAM quench CP1 inactive
O=C1CCCCC1Sc1nnc(Nc2ccccc2)s1 (stereo not drawn)	none
Cc1ccc(NC(=O)Cn2nc(C(=O)O)c3ccccc3c2=O)cc1S(=O)(=O)N1CCOCC1	none
CCN(CC)Cc1cc(Nc2c3ccccc3nc3c4ccccc4n(C)c23)cc(CN(CC)CC)c1O	none (no result: VLA-4 inh, JMJD2C inh, PREPL inh, GRK2 inh)
Cc1cc(/C=C2\SC(=Nc3ccccc3)NC2=O)c(C)n1-c1ccc(S(N)(=O)=O)cc1	none
O=c1cc(CN2CCN(Cc3ccc(F)cc3)C(CCO)C2)[nH]c2ccccc12 (stereo not drawn)	GRK2 inh 41 | GRK2 confirm 2 inactive | FAM quench SP inactive
CC(=O)c1cccc(NC(=O)c2cnn(-c3ccccc3)c2C)c1	none | GRK2 inh confirm inactive | FAM quench CP1 inactive
CC(=O)Nc1ccc(S(=O)(=O)NNC(=O)c2cccc(Cl)c2)cc1	GRK2 inh 92 | GRK2 inh confirm inactive | FAM quench CP1 inactive
CC1(c2ccc3ccccc3c2)NC(=O)N(CC(=O)O)C1=O (stereo not drawn)	GRK2 inh 47 | GRK2 inh confirm inactive | FAM quench CP1 inactive
CCOc1ccc(C(C)NC(=O)C2CCC2)cc1 (stereo not drawn)	GRK2 inh 100 | GRK2 confirm 2 inactive | FAM quench SP inactive
Cc1ccc(-c2ccc(CCC(=O)O)n2CC(=O)O)cc1	GRK2 inh 89 | GRK2 inh confirm inactive | FAM quench CP1 inactive
O=C(NC1CC1)c1cccc2c1C(=O)c1ccc(N3CCC(Cc4ccccc4)CC3)cc1S2(=O)=O	GRK2 inh 73 | GRK2 confirm 2 inactive | FAM quench SP inactive
CCN(C(=O)CN1C(=O)c2ccc([N+](=O)[O-])cc2C1=O)C1CCCCC1	GRK2 inh 69 | GRK2 confirm 2 inactive | FAM quench SP 35
O=C(NCc1ccccc1)c1cccc(COc2cc(Cl)ccc2Cl)c1	none
COc1cccc(OC)c1OC(=O)C1CC(=O)N(c2ccc3c(c2)OCCO3)C1 (stereo not drawn)	none | GRK2 confirm 2 inactive | FAM quench SP inactive
O=c1[nH]c2ccc(S(=O)(=O)N3CCCCC3)cc2[nH]c1=O	none
CC(C)(C)c1ccc(C(=O)N2CCNCC2)cc1	GRK2 inh 65 | GRK2 inh confirm inactive | FAM quench CP1 inactive
C[C@@H]1CC=C[C@H]2[C@H]1C(=O)N(Cc1ccccc1)[C@H]2c1ccc2ccccc2c1Br	none (no result: VLA-4 inh, PREPL inh, GRK2 inh)
Cc1cc(NC(=O)CCN2CCC(C)CC2)ccc1Br	none (no result: PREPL inh)
CCOC(=O)C1CCCN(C(=O)/C=C/c2ccccc2[N+](=O)[O-])C1 (stereo not drawn)	none
CC(=O)N(CCc1ccccc1C)Cc1cc2cc(C)ccc2[nH]c1=O	none (no result: PREPL inh)
O=c1[nH]c(/C=C/c2cccc([N+](=O)[O-])c2)c([N+](=O)[O-])c(=O)[nH]1	none
CCO[C@@H]1OC(C(=O)Nc2ccccc2)=C[C@H](c2ccccc2)[C@H]1CCCO	none
Cc1nn(Cc2ccccc2)c(C)c1NC(=O)CSc1nnc(-c2cc(Cl)ccc2O)n1C	none
COc1ccc(CCN2CC(C(=O)NCc3ccco3)CC2=O)cc1OC (stereo not drawn)	none
CC(C)N(C(=O)[C@H]1CC(CC(=O)NCCCn2ccnc2)C(=O)N2CCc3c([nH]c4ccccc34)[C@]12C)C(C)C (stereo partly drawn)	none
COc1ccc(NC(=O)Cc2ccc(Cl)cc2)cc1NC(=O)c1ccco1	GRK2 inh 70 | GRK2 inh confirm inactive | FAM quench CP1 inactive
COc1ccc(CNC(=O)C2CCCN(Cc3nc(-c4cccc(C)c4)oc3C)C2)cc1 (stereo not drawn)	none | GRK2 inh confirm inactive | FAM quench CP1 inactive
O=C(NCc1cccs1)C1(S(=O)(=O)c2ccccc2)CC=CC1	none | GRK2 confirm 2 inactive | FAM quench SP inactive
O=C(NCc1ccccc1)c1cccc(COc2ccccc2Cl)c1	none | GRK2 inh confirm inactive | FAM quench CP1 inactive
Cc1ccc(S(=O)(=O)N2CCCCC2)cc1NCC(=O)Nc1ccc(Br)cc1F	none (no result: VLA-4 inh, JMJD2C inh, PREPL inh, GRK2 inh)
CC(C)Cc1ccc(C#N)c(SCC(N)=O)n1	GRK2 inh 75 | GRK2 inh confirm inactive | FAM quench CP1 inactive

Screening data: PubChem BioAssay, several laboratories
